# A number with no mark means an inactive call. Results filed as inconclusive are left out. Entries that show only a call come without a potency. Activity calls are given as the source filed them. The call rests on the fitted dose curve; in most records, active means well fitted curve in the direction sought with a large enough effect; inconclusive means small, poorly fitted or top-dose-only effect, or another doubt; inactive means no such curve, though single readings can be large; an effect the other way counts as inactive or inconclusive.
# Columns and labels:
# [1] = test system: Zika virus NS2B-NS3 protease (linked construct); test: Primary screen NINDS Rhodamine qHTS for Zika virus inhibitors (AID 1347160); further: nearly all actives have a fitted effect of over 55% in size; further: potency means the concentration at half of the fitted maximal effect
# Procedure, shortened: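 Single-chain NS2B-NS3 protease, 25 nM, pH 8.0; compounds preincubated 15 min. Activity: Rhodamine110 release from 1.5 microM substrate over 15 min, room temperature, data fitted to 4-parameter Hill.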
# [2] = HPAF-II Cancer Cell Toxicity qHTS against the NCATS CANVASS Library (AID 1347346); further: nearly all actives have a fitted effect of over 55% in size; further: potency means the concentration at half of the fitted maximal effect
# Procedure, shortened: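 1000 HPAF-II cells/well; 4 h pre-incubation; 11-pnt compound titration; 72 h, 37 degrees C/5% CO2; CellTiter-Glo, 15 min RT; luminescence read.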
# [3] = U-118MG Cancer Cell Toxicity qHTS against the NCATS CANVASS Library (AID 1347351); further: potency means the concentration at half of the fitted maximal effect
# Procedure, shortened: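 Step one: seed 1000 cells per well. Step two: incubate 4 h. Step three: add test compounds in 11 concentrations. Step four: culture 72 h, then add CellTiter-Glo and record luminescence after 15min.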
# [4] = COV-362 Cancer Cell Toxicity qHTS against the NCATS CANVASS Library (AID 1347352); further: potency means the concentration at half of the fitted maximal effect
# Procedure, shortened: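 1000 cells/well, 4 h pre-incubation 37 °C/5% CO2; 11-pnt titration; 72 h; CellTiter-Glo 15 min RT, luminescence.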
# [5] = HPAF-II 24hr Apoptosis Induction qHTS against the NCATS CANVASS Library (AID 1347356)
# Procedure, shortened: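 500 HPAF-II cells/well; compounds in 11-pnt qHTS; 24 h, 37 C/5% CO2; Caspase-Glo 3/7 added, 15 min RT dark; luminescence read. Doxorubicin control.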
# [6] = HEK293 18hr Apoptosis Induction qHTS against the NCATS CANVASS Library (AID 1347357); further: potency means the concentration at half of the fitted maximal effect
# Procedure, shortened: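 HEK293 cells (500/well, DMEM + 10% FBS) treated with an 11-point series for 18 h at 37 degrees C. Caspase-3/7 activity read by Caspase-Glo luminescence after 15 min at room temperature.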
# [7] = HEK293 24hr Apoptosis Induction qHTS against the NCATS CANVASS Library (AID 1347359); further: potency means the concentration at half of the fitted maximal effect
# Procedure, shortened: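 HEK293 cells (500/well, DMEM + 10% FBS) were exposed to compounds in an 11-point series for 24 hours at 37 degrees C, then caspase-3/7 activity was read by Caspase-Glo DEVD luciferase luminescence after 15 min.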
# [8] = HEK293 12hr Apoptosis Induction qHTS against the NCATS CANVASS Library (AID 1347361); further: potency means the concentration at half of the fitted maximal effect
# Procedure, shortened: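 HEK293 cells (500/well) were exposed to an 11-point qHTS concentration series for 12 hours at 37 degrees C. Caspase-3/7 activity was then read by DEVD-substrate luciferase luminescence after 15 min at room temperature.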
# [9] = molecular target: Luciferin 4-monooxygenase (Photinus pyralis) (UniProt P08659); test: Firefly luciferase counterscreen qHTS: Assay Interference Panel against the NCATS CANVASS Library (AID 1347363); further: series mostly up to about 57 µM
# Procedure, shortened: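 Purified P. pyralis luciferase was added to compounds (11-point series) preincubated 15 min at room temperature with substrate containing 0.013 mM D-luciferin and 0.013 mM ATP; luminescence was read after 5 min.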
# [10] = KB-3-1 Cancer Cell Toxicity qHTS against the NCATS CANVASS Library (AID 1347366); further: nearly all actives have a fitted effect of over 75% in size; further: potency means the concentration at half of the fitted maximal effect
# Procedure, shortened: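 KB-3-1 cells (500/well) in DMEM with 10% FBS were exposed to compounds for 72 h at 37C. Viability was read by CellTiter-Glo luminescence.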
# [11] = qHTS for ATAD5 Agonist screened against the NCATS CANVASS Library (AID 1347367);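 further: luciferase reporter driven by ATAD5 which rises upon DNA damage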
# Procedure, shortened: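 Luciferase reporter under ATAD5 control, stably integrated in HEK293T cells (2000/well). Compounds (11 points) incubated 16 h at 37C; viability read first by CellTiter-Fluor, then luminescence reporting ATAD5 activation. MMS positive control.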
# [12] = MCF7 Cancer Cell Toxicity qHTS against the NCATS CANVASS Library (AID 1347369); further: potency means the concentration at half of the fitted maximal effect
# Procedure, shortened: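 MCF7 cells (500/well) were exposed 72 h at 37 °C to compounds in an 11-point series. Viability was read as ATP content by CellTiterGlo luminescence.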
# [13] = qHTS for ATAD5 Antagonist screened against the NCATS CANVASS Library (AID 1347370); further: nearly all actives have a fitted effect of over 65% in size; further: potency means the concentration at half of the fitted maximal effect
# Procedure, shortened: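 HEK293T-ATAD5 luc reporter, 2000 cells/well; 5hr attach; cpd + 10 uM 5-FUrd; 16hr 37C, 5% CO2. Readouts: CellTiter-Fluor fluorescence (1hr), then Amplite luciferase luminescence (30min RT).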
# [14] = J3T Cancer Cell Toxicity qHTS against the NCATS CANVASS Library (AID 1347371); further: potency means the concentration at half of the fitted maximal effect
# Procedure, shortened: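 Dog glioma J3T, 500 cells/well; cpd 11-pt qHTS; 72 hr, 37C/5% CO2; CellTiterGlo ATP luminescence readout.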
# [15] = molecular target: Nuclear receptor subfamily 1 group I member 3 (Homo sapiens) (UniProt Q14994); test: qHTS for Constitutive Androstane Receptor (CAR) Agonist screened against the NCATS CANVASS Library (AID 1347373);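 further: every well also contained 1.5 µM PK11195 alongside the test compound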
# Procedure, shortened: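 Luciferase read-out (ONE-Glo, 30 min RT) of CYP2B6-2.2kb promoter activity in double-stable HepG2-hCAR cells after 24hr compound exposure with 1.5uM PK11195 present; viability measured first by CellTiter-Fluor.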
# [16] = 10-beta competent E. coli microbial cell viability qHTS against the NCATS CANVASS Library (AID 1347376); further: series mostly up to about 46 µM
# Procedure, shortened: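 Luminescence from BacTiter-Glo ATP detection served as the viability read-out; bacteria (0.2 OD) had been incubated overnight at 37C with pin-transferred compounds at 11 concentrations.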
# [17] = qHTS for Inflammasome Signaling Inhibitors: IL-1-beta AlphaLISA screen against the NCATS CANVASS Library (AID 1347379);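 further: human THP-1 cells primed with LPS then triggered with ATP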
# Procedure, shortened: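 THP-1, 1 hr compound pre-incubation, then LPS 250 ng/mL + ATP 1.25 mM (final); 16 hr total with compound; IL-1B AlphaLISA, ex 680/em 615 nm; 11-point qHTS, up to 57.5 uM final.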
# [18] = Inflammasome Signaling qHTS Counterscreen: IL-1-beta AlphaLISA counterscreen against the NCATS CANVASS Library (AID 1347381);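 further: cell-free check with purified IL-1β in medium and no THP-1 cells; series mostly up to about 57 µM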
# Procedure, shortened: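 Here, no cellular stimulation occurs; compounds in an 11-point series meet 4 pg purified IL-1-beta directly. Bead-based AlphaLISA detection follows (1 h acceptor/antibody, then 30 min donor, dark, room temperature), with excitation at 680 nm.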
# [19] = Vero-766 cells viability qHTS against the NCATS CANVASS Library: Counterscreen for Zika virus inhibition assay (AID 1347394); further: nearly all actives have a fitted effect of over 60% in size; further: potency means the concentration at half of the fitted maximal effect
# Procedure, shortened: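 Vero 766 cells (1000/well), without Zika virus, were exposed to compounds for 72 h at 37C. Viability was measured by CellTiter Glo luminescence. Media-only wells served as 100% inhibition.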
# [20] = Viability qHTS for inhibitors of the SERCaMP assay screened against the NCATS CANVASS Library (AID 1347400); further: nearly all actives have a fitted effect of over 70% in size; further: potency means the concentration at half of the fitted maximal effect
# Procedure, shortened: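 CellTiter-Glo luminescence readout after 48 h compound exposure (11-pnt qHTS series) of SH-SY5Y-GLuc SERCaMP MJH297 cells seeded at 1000 cells/well; bortezomib positive control.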
# Chain of Luciferin 4-monooxygenase (Photinus pyralis) (P08659 whole entry, looked up): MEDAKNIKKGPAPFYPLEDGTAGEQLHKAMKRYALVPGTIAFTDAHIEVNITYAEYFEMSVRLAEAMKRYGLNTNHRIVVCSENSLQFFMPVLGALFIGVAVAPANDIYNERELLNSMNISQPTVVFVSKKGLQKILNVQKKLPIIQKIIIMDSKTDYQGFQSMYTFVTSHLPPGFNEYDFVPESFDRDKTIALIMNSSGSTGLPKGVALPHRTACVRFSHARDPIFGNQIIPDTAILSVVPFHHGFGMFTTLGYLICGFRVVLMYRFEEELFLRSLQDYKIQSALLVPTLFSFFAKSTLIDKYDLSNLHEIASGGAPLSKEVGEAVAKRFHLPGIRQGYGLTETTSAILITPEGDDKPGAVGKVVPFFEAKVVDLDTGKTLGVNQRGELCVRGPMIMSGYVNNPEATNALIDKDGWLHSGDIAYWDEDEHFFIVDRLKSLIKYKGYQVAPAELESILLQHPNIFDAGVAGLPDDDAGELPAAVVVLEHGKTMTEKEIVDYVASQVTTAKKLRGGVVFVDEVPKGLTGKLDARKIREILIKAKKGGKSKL
# Chain of Nuclear receptor subfamily 1 group I member 3 (Homo sapiens) (Q14994 whole entry, looked up): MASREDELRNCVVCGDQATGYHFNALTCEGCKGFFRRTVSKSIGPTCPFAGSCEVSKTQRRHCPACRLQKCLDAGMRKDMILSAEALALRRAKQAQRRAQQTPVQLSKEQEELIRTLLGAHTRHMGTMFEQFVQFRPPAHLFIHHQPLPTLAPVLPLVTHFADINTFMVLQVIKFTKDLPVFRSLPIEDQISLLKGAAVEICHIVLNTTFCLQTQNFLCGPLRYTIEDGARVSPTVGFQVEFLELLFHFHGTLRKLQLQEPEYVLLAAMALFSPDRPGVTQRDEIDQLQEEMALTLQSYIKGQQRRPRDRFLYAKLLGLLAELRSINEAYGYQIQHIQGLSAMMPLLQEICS
Structure (SMILES),Potency [1],Potency [2],Potency [3],Potency [4],outcome [5],Potency [6],Potency [7],Potency [8],Potency [9],Potency [10],Potency [11],Potency [12],Potency [13],Potency [14],outcome [15],outcome [16],Potency [17],outcome [18],Potency [19],Potency [20]
O=c1cc(-c2ccc(O)cc2)oc2c([C@@H]3OC(CO)[C@H](O)[C@@H](O)[C@H]3O)c(O)cc(O)c12 (stereo partly specified),17.5 µM (active),inactive,inactive,inactive,inactive,inactive,inactive,inactive,inactive,inactive,inactive,inactive,inactive,inactive,inactive,inactive,inactive,inactive,inactive,inactive
C/C1=C\CC(=O)/C=C/C=C\c2csc(n2)[C@@H](C)NC(=O)C[C@@](S)([C@@H](C)C(=O)O)CC1,7.82 µM (active),inactive,inactive,inactive,inactive,inactive,inactive,inactive,,inactive,inactive,inactive,inactive,inactive,inactive,inactive,inactive,inactive,inactive,inactive
C/C=C/C=C/C1(O)C2C=C3C(=O)CC45C(=O)C(O)=C(C)C(=O)C4C1C1(C(=O)C(O)=C(C)C(=O)C351)C2C (stereo unspecified),39.2 µM (active),inactive,inactive,inactive,inactive,inactive,inactive,inactive,inactive,inactive,inactive,inactive,inactive,inactive,inactive,inactive,inactive,inactive,inactive,inactive
O=C(O)CC1OC(=O)c2c(O)cccc21 (stereo unspecified),inactive,inactive,inactive,inactive,inactive,inactive,inactive,inactive,inactive,inactive,inactive,inactive,inactive,inactive,inactive,inactive,inactive,inactive,inactive,inactive
O=c1cc(-c2ccc(O)c(O[C@@H]3O[C@H](CO)[C@@H](O)[C@H](O)[C@H]3O)c2)oc2cc(O[C@@H]3O[C@H](CO)[C@@H](O)[C@H](O)[C@H]3O)cc(O)c12,27.7 µM (active),inactive,inactive,inactive,inactive,inactive,inactive,inactive,inactive,inactive,inactive,inactive,inactive,inactive,inactive,inactive,inactive,inactive,inactive,inactive
C/C=C/c1cc(OC)c2c(c1)[C@@H](C)[C@H](c1ccc(O)c(OC)c1)O2,55.3 µM (active),inactive,inactive,inactive,inactive,inactive,inactive,inactive,inactive,inactive,inactive,inactive,inactive,inactive,inactive,inactive,inactive,inactive,inactive,inactive
CN1C(=O)[C@]23SS[C@@]1(C)C(=O)N2[C@H]1Nc2ccccc2[C@]1(c1c[nH]c2ccccc12)[C@@H]3O,49.3 µM (active),0.841 µM (active),,0.941 µM (active),,8.33 µM (active),5.26 µM (active),5.26 µM (active),inactive,2.96 µM (active),inactive,3.7 µM (active),4.67 µM (active),1.66 µM (active),inactive,inactive,1.53 µM (active),inactive,6.6 µM (active),2.4 µM (active)
C/C(=C\[C@H](C)C(=O)CCCC1CC(=O)NC(=O)C1)C(O)[C@@H](C)[C@H](O)C/C=C/CC/C=C/C(=O)O (stereo partly specified),55.3 µM (active),inactive,inactive,inactive,inactive,inactive,inactive,inactive,inactive,inactive,inactive,inactive,inactive,inactive,inactive,inactive,inactive,inactive,inactive,inactive
CC(=O)[C@@H]1[C@@H](O)C[C@H]2[C@]3(C)CC[C@H]4C(C)(C)CCC[C@]4(CO)[C@H]3C[C@H]3OC(=O)[C@@H]1[C@@]32C,55.3 µM (active),inactive,inactive,inactive,inactive,inactive,inactive,inactive,inactive,inactive,inactive,inactive,inactive,inactive,inactive,inactive,inactive,inactive,inactive,inactive
CS/C=C/C(N)=O,inactive,inactive,inactive,inactive,inactive,inactive,inactive,inactive,inactive,inactive,inactive,inactive,inactive,inactive,inactive,inactive,inactive,inactive,inactive,inactive
CCCCCCCCCCCCCCC[C@H](O)C[C@@H](O)C[C@@H](O)C[C@@H](O)C[C@@H](O)C[C@H]1CC=CC(=O)O1,44 µM (active),4.21 µM (active),2.11 µM (active),3.34 µM (active),,16.6 µM (active),26.4 µM (active),9.35 µM (active),inactive,9.35 µM (active),inactive,7.39 µM (active),26.3 µM (active),3.72 µM (active),inactive,inactive,3.06 µM (active),inactive,5.24 µM (active),12 µM (active)
